Data from ChEMBL document CHEMBL3988442, “University of Dundee, Small-Polar-MMV Screening Library” (2021).

biological target: Chromo domain-containing protein 1 (Saccharomyces cerevisiae (strain ATCC 204508 / S288c) (Baker's yeast)) (UniProt P32657); assay: ScCHD-1 Enzyme Inhibition Assay; type: functional; parameters: scale not given: in the data most compounds retested in dose-response had high values; conditions: 30 µM
Sequence (P32657 whole entry, the tested form may be a part): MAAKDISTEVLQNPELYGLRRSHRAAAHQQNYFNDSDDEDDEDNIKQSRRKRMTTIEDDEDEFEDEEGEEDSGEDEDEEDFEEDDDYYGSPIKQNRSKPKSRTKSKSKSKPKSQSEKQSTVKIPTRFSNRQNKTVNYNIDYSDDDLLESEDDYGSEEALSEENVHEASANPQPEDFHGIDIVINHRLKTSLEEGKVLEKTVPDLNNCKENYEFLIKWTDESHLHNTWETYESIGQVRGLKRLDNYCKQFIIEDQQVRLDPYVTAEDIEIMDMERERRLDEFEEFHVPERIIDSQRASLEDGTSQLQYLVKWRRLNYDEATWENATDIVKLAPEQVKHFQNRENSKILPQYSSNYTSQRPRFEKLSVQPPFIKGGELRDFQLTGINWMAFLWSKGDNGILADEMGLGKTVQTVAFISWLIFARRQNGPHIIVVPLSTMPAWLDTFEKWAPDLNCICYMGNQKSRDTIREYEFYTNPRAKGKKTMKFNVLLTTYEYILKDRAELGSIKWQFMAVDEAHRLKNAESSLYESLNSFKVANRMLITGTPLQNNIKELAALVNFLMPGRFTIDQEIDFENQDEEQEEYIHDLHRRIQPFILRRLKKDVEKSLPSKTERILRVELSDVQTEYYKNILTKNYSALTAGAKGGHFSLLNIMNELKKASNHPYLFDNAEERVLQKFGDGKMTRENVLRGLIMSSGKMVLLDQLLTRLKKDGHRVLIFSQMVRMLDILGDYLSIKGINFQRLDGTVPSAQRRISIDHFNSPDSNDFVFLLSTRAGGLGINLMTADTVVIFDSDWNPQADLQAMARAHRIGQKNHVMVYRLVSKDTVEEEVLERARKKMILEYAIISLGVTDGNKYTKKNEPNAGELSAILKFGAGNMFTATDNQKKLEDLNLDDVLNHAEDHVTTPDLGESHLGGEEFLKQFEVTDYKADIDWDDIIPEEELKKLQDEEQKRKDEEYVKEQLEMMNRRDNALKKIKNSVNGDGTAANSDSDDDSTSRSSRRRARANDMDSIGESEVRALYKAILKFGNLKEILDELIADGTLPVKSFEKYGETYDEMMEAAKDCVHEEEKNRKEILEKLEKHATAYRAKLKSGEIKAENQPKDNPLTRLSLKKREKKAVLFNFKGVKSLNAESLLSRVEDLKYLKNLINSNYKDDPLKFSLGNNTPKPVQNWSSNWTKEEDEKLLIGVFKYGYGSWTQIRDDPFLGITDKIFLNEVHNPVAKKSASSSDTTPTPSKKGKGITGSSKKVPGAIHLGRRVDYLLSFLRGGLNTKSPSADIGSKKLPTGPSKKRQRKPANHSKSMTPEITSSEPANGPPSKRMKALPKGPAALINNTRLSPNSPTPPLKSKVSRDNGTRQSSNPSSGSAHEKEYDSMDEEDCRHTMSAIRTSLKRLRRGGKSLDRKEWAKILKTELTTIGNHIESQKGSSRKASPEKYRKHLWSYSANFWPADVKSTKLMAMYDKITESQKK

| SMILES | Percent Effect [%] |
| --- | --- |
| CCN1CC2(CC1=O)CN(Cc1ccco1)CCN(C(=O)N(C)C)C2 (stereo not given) | 0.322 |
| Cc1ccc(C(CNCc2ccncc2)N2CCOCC2)s1 (stereo not given) | -7.13 |
| CCOc1ncccc1C(=O)N1CCCCC1c1nccs1 (stereo not given) | -9.25 |
| Cn1cc(CN2CC[C@@H]3[C@@H](CCC(=O)N3CCc3c[nH]cn3)C2)cn1 | -0.897 |
| O=C(c1cscn1)N1CCC[C@]2(C[C@H](OCC3CC3)CO2)C1 | 1.14 |
